Most compounds without a hit are left out; they make up all but 1.7% or so of the library.
GLP1R ag: GLP-1 receptor (human) agonism; P43220; HEK293 GLP-1R CRE-luciferase, luminescence, 4-6 h; cells express a hypersensitive GLP-1R form; Potency, µM (doses to about 45.6 µM), inactives show at the top dose activation, hits mostly activators; hit rate 0.007% among 380,000; further: potency means the concentration at half of the fitted maximal effect; % of control where 0% means no effect
IDH1 R132H inh: blocks human mutant IDH1 R132H enzyme. O75874. IDH1-R132H enzyme, NADPH consumption, diaphorase/resazurin fluorescence. Potency, µM (doses to about 76.6 µM), for inactives: top-dose activity change, negative = inhibition, usual class: inhibitors. hit rate 0.093% among 390,000; further: potency means the concentration at half of the fitted maximal effect; on the % scale 0 is the no-effect control and ±100 the full control effect; nearly all actives have a fitted effect of over 65% in size
Target sequence (O75874 whole entry R132H, stated change not applied): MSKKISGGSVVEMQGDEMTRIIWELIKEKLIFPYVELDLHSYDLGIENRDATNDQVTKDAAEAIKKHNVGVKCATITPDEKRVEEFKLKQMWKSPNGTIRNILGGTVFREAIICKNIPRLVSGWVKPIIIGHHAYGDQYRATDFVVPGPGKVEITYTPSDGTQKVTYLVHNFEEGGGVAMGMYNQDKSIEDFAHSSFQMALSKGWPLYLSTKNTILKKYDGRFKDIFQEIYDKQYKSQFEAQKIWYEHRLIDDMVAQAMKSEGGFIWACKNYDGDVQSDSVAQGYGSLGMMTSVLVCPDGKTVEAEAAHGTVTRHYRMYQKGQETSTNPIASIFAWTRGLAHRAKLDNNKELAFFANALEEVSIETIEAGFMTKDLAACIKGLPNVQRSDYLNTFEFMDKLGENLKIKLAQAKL
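IDH1-R132H (0.5 ug/mL dispensed) in pH 7.5 Tris buffer was preincubated 30 min with compound, then given a substrate mix of 0.016 mM NADPH and 2 mM alpha-KG for 80 min at room temperature; remaining NADPH was read by diaphorase/resazurin fluorescence.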
PTHR1 agonist: PTHR1 (human) receptor agonism; Q03431; HEK293 GP2 PTHR1 cells, GloSensor cAMP luminescence, 1 h; Potency, µM (series often up to 115 µM), inactives show top-dose activation, hits mostly activators; hit rate 0.075% among 410,000; AID 743266; further: potency means the concentration at half of the fitted maximal effect; nearly all actives have a fitted effect of over 55% in size
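HEK-293-derived GP2 cells expressing PTHR1 and a GloSensor cAMP reporter, 3,000/well, plated overnight, given luciferin plus IBMX (each 0.5 mM as added) for 1 h at 37 °C, then compound for 1 h at 37 °C. Luminescence was read after 15 min at room temperature.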
LDHA inh: blocks human lactate dehydrogenase A | P00338 | purified LDHA, NADH/diaphorase-resazurin fluorescence; stronger effect = lower value | activity change, % (values are at about 110 or 230 µM) | hit rate 0.15% among 480,000 | AID 1347041; in the data active means activity change below about -30%; inconclusive means mostly about -25% to -30%;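 further: plate controls were DMSO wells for no effect and wells without enzyme for full effect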
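Enzyme activity of human lactate dehydrogenase 5 (2 nM; 0.06 mM NADH, 0.2 mM pyruvate, 5 min, RT) is measured via a resazurin/diaphorase fluorescence readout of residual NADH.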
GLP1R cytotox: cytotoxicity counter-screen for GLP-1 receptor inverse agonists. HEK293 cAMP-luciferase reporter cells, luminescence, 24 h. Potency, µM (highest dose often 38.3 µM), inactives show top-dose activity change, negative = inhibition, actives largely listed as inhibitors. hit rate 0.13% among 410,000;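 further: loss of luciferase light is scored as toxicity; potency means the concentration at half of the fitted maximal effect; on the % scale 0 is the no-effect control and ±100 the full control effect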
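1536-well qHTS counterscreen of the MLSMR; 200 cells/uL, 12 h pre-incubation, 23 nL cpd, 24 h at 37 deg C 5% CO2, luciferase detection reagent, 12 min RT, luminescence. Inhibition = undesired.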
GLP-1R inv ag: inverse agonists of human GLP-1 receptor; AID 624417; HEK293 GLP-1R CRE-luciferase, luminescence, 24 h; GLP-1R form is constitutively active; Potency, µM (titrated, usually from 38.3 µM), without a hit: at the top dose activity change, negative = inhibition, usual class: inhibitors; hit rate 1.6% among 410,000; further: potency means the concentration at half of the fitted maximal effect; on the % scale 0 is the no-effect control and ±100 the full control effect; nearly all actives have a fitted effect of over 55% in size
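Using stably transfected HEK293 (constitutively active GLP-1R, cAMP-luciferase reporter), compounds were incubated 24 hr and luciferase measured by luminescence.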
Resorufin autofl: interferes with resorufin fluorescence in IDH1 counter-screen; 750 tested, under 10 active; shares compounds with IDH1 R132H inh; Resorufin detection reagent fluorescence interference, cell-free; inhibition of signal, % at 51.2 µM;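 further: 0% = wells with normal resorufin and full inhibition = wells lacking resorufin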
IDH1 WT: selectivity of mutant IDH1 inhibitors: human wild-type IDH1 | AID 623995 | WT IDH1 enzyme, NADPH diaphorase/resazurin fluorescence | shares compounds with IDH1 R132H inh | hit rate 9% among 750 | Potency, µM (top dose mostly 115 µM), for inactives: at the top dose activity change, negative = inhibition, usual class: inhibitors;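 further: potency means the concentration at half of the fitted maximal effect; 0% = full WT IDH1 enzyme control and full inhibition = no enzyme wells; nearly all actives have a fitted effect of over 55% in size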
Target sequence (O75874 whole entry, looked up): as the sequence (O75874 whole entry R132H, stated change not applied) above, with H132R counted along it
IDH1 R132H conf: confirmation of human mutant IDH1 inhibitors. hit rate 83% among 750. shares compounds with IDH1 R132H inh. Potency, µM (titrated, usually from 76.6 µM), without a hit: at the highest dose activity change, negative = inhibition, hits mostly inhibitors. IDH1 R132H enzyme, NADPH diaphorase/resazurin fluorescence; further: potency means the concentration at half of the fitted maximal effect; nearly all actives have a fitted effect of over 50% in size
The depositor's hits bear a star; i = inactive; ? = inconclusive; · = not tested or not shown; [ ] = remark or other dose. Unless noted, the call rests on the fitted dose curve; in most records, active means well fitted curve in the direction sought with a large enough effect; inconclusive means small, poorly fitted or top-dose-only effect, or another doubt; inactive means no such curve, though single readings can be large; an effect the other way counts as inactive or inconclusive.

SMILES | GLP1R ag | IDH1 R132H inh | PTHR1 agonist | LDHA inh | GLP1R cytotox | GLP-1R inv ag | Resorufin autofl | IDH1 WT | IDH1 R132H conf
COc1cccc(-c2coc3c(C)c4oc(=O)c(CCC(=O)O)c(C)c4cc23)c1 | 19% | 26µM* | -18% | -6 | 39% | -11% | 12 | 35µM* | 25µM*
O=C(c1cn(Cc2ccccc2F)c2ccccc12)C1CCCCC1 | · | · | · | 17 | · | · | · | · | ·
COc1cccc(CC(=O)N2CCN(CC(=O)NC(C)(C)C)CC2)c1 | · | · | · | 9 | · | · | · | · | ·
Cc1nn(-c2ccccc2)c2c1C(c1cnn(C)c1C)SCC(=O)N2 (centres undefined) | · | · | · | -19 | · | · | · | · | ·
COc1ccc(-c2nc3ccccc3c(=O)n2-c2ccc(OC)cc2)cc1 | 2% | 4% | 27% | -1 | 6% | -27% | · | · | ·
Cc1ccccc1OCC(=O)N1CCN(Cc2cc(=O)n3nc(-c4ccccc4C)sc3n2)CC1 | · | · | · | 16 | · | · | · | · | ·
Nc1c(C(=O)Nc2ccc(OC(F)(F)F)cc2)sc2nc3c(cc12)N1CCC3CC1 | · | 2% | -37% | -1 | 2% | ? | · | · | ·
O=P(Nc1ccccc1)(Oc1ccccc1)Oc1ccccc1 | 8% | 7% | -10% | 1 | -15% | ? | · | · | ·
CCCCOc1ccc(CC2C(=O)N(C)C(=O)N(C)C2=O)cc1 | 4% | ? | i | 3 | 13% | 7% | -1 | 114% | 45µM*
COc1ccc(-c2c3c(=O)n(C)c(=O)n(C)c3c3n2-c2ccccc2NC3c2ccccc2OC)cc1 (centres undefined) | · | 45µM* | -17% | 1 | -4% | 4% | 0 | 3% | 6.3µM*
Cc1nc2cc(C(F)(F)F)ccc2n1C1CCN(Cc2nnnn2Cc2ccc3c(c2)OCO3)CC1 | -10% | ? | -13%[57.5 µM] | -3 | 1% | ? | -4 | 14% | 16µM*
CCOC(=O)C(O)(c1ccc(N(C)C(=O)c2ccc(Cl)c(Cl)c2)cc1)C(F)(F)F (centres undefined) | 16% | 3% | -28% | 1 | -19% | ? | · | · | ·
Cc1ccccc1-n1c(/C=C/c2ccco2)nc2ccccc2c1=O | · | · | · | 11 | · | · | · | · | ·
Cc1ccc(NC(=O)c2cn(Cc3ccccc3)nn2)c(C)c1 | · | · | · | 3 | · | · | · | · | ·
Cc1cccc(C(=O)N2CCC(=O)CC2)c1 | · | · | · | 3 | · | · | · | · | ·
Cn1c(=O)c2c(-c3ccccc3)n3c(c2n(C)c1=O)C(c1cc(Cl)ccc1O)Nc1ccccc1-3 (centres undefined) | · | 40µM* | -29% | -2 | -1% | 3% | -4 | 5% | 14µM*
CCOc1ccccc1Oc1coc2cc(OC(=O)c3ccco3)ccc2c1=O | -1% | ? | ? | -13 | 7% | 3% | -9 | 1% | 28µM*
C=C1C(=O)O[C@@H]2C[C@@H](C)[C@@H]3C=CC(=O)[C@@]3(C)[C@@H](OC(=O)CC(=O)O[C@H]3[C@@H]4C(=C)C(=O)O[C@@H]4C[C@@H](C)[C@@H]4C=CC(=O)[C@]43C)[C@H]12 | -10% | ? | -53% | 3 | ? | -91% | 9 | -10% | ?
COC(=O)C1=C(C)NC(=S)NC1c1ccc(N(CCCl)CCCl)cc1Cl (centres undefined) | 1% | ? | -28% | 2 | ? | -12% | 5 | 2% | 11µM*
O=c1[nH]c(O)c(/C=C2/C=CC(c3cc(Cl)ccc3Cl)=N2)c(=O)[nH]1 | 3% | 29µM* | -4% | -6 | 7% | -7% | 3 | 45µM* | 11µM*
Clc1ccc(C(c2ccc(Cl)cc2)n2cc[n+](CC(OCc3ccc(Cl)cc3Cl)c3ccc(Cl)cc3Cl)c2)cc1 (centres undefined) | -20% | 18µM* | -26% | -8 | ? | ? | -8 | ? | 7.9µM*
CCOc1ccc(C2c3c(-c4ccccc4O)n[nH]c3C(=O)N2Cc2ccncc2)cc1 (centres undefined) | · | ? | i | -5 | -22% | -17% | -5 | 1% | 40µM*
